From PMC4336329 (PLoS ONE, 2015)
Among all 310,000 compounds or so, about 14,000 (4.5%) showed an effect of 50% or more. Effects have a minus sign here. The full list was thinned out, with strong results kept by preference.

Target: human ether-à-go-go-related gene (hERG) potassium channel (human, UniProt Q12809)
Assay: primary screen, population patch clamp on CHO cells stably expressing hERG; higher = less effect of the substance
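Also: peak tail current of the secondary pulse compared with the same well before compound.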

Chain of human ether-à-go-go-related gene (hERG) potassium channel (Q12809 whole entry, looked up): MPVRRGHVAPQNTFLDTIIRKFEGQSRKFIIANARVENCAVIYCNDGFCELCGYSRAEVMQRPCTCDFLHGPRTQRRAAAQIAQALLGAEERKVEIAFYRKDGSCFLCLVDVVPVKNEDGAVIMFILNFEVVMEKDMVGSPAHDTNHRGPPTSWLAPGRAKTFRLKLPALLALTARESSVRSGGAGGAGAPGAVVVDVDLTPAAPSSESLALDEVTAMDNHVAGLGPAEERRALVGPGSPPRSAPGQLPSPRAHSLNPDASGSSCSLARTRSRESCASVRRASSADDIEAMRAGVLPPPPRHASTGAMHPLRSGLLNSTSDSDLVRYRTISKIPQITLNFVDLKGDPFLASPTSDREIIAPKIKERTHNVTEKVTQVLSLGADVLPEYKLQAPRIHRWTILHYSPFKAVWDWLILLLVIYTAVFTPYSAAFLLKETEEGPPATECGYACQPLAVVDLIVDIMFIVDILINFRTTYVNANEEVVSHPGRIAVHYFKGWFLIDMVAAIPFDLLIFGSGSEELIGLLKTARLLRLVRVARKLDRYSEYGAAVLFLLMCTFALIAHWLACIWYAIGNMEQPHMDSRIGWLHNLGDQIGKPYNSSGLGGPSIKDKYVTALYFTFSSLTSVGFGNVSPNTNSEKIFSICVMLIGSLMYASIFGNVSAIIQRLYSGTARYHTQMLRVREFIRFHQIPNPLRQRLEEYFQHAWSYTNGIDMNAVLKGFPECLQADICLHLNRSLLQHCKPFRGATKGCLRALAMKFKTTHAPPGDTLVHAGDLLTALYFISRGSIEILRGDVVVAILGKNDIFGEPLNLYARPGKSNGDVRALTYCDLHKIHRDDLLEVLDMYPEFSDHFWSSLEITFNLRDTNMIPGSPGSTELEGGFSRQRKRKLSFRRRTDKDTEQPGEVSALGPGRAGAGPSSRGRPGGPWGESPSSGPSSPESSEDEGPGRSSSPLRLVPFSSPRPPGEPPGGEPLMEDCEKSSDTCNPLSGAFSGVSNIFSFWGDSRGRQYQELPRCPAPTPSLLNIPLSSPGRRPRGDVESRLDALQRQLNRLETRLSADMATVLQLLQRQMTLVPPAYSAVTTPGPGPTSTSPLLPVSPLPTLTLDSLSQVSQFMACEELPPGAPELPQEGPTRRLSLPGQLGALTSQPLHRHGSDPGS

Row | SMILES | hERG current change (%, negative = inhibition) at 10uM
1 | O=C(Nc1sc2c(c1C(=O)O)CCCCC2)c1ccccc1 | 67.4%
2 | COc1cc(C)nc(N2CCCC(C(=O)Nc3ccccc3Br)C2)n1 (centres unmarked) | 8.77%
3 | CCCCCCCN1C(N(C)C)=NC[C@@H]1Cc1ccccc1 | -80.1%
4 | CCc1ccc2c(CN(C)Cc3ccc(OC(F)F)c(OC)c3)cc(=O)oc2c1 | -72.5%
5 | COc1ccc(CNC(=O)c2cc3c(=O)n4cccc(C)c4nc3n(CC3CCCO3)c2=N)cc1 (centres unmarked) | -77.2%
6 | O=C(NCCc1ccccc1)c1ccc(-n2cnnn2)cc1 | -4.78%
7 | Cc1cccc(N(Cc2cc3ccc(C)cc3[nH]c2=O)C(=O)c2ccco2)c1 | -8.8%
8 | O=S(=O)(Nc1nc(-c2ccccc2)cs1)c1cc(Cl)ccc1Cl | 18.3%
9 | CCCN1CCC(=O)N([C@H](CN=[N+]=[N-])CC(C)C)CC1 | 3.11%
10 | Cc1ccc(Sc2ccc(CN3CCCC3)cc2[N+](=O)[O-])cc1 | -83%
11 | CC(=O)N1CCc2cc(N=NC3=C(O)CCCC3=O)ccc21 | 9.61%
12 | CCOC(=O)c1c(C)[nH]c(C(=O)N/N=C/c2cc([N+](=O)[O-])ccc2O)c1C | 33.7%
13 | CN(CC(=O)Nc1cccc(F)c1)C(=O)c1ccc(N2CCCC2)c([N+](=O)[O-])c1 | -46.7%
14 | CC1(C)CC(=O)CC2(C1)NCC(c1ccccc1Cl)c1c2[nH]c2ccccc12.Cl (centres unmarked) | -51.4%
15 | O=C([O-])c1ccc(-[n+]2c(-c3ccccc3)cc(-c3ccccc3)cc2-c2ccccc2)cc1 | -0.807%
16 | Cc1ccc(NC2CCCN(C(=O)CCc3ccncc3)C2)cc1C (centres unmarked) | -24.5%
17 | CCN(CC)c1ccc(/C=N/NC(=O)Cc2cccs2)cc1 | -16.6%
18 | O=C(Cn1c(=O)cnc2ccccc21)Nc1cccc(S(=O)(=O)N2CCCCC2)c1 | -50.3%
19 | Cc1cccc(NC(=O)c2cc(S(=O)(=O)NCc3ccco3)ccc2F)c1C | 4.11%
20 | CC(C)C(=O)NNC(=O)CSc1ncnc2c1cnn2-c1ccccc1Cl | 9.5%
21 | O=[N+]([O-])c1cccc(/C=N/Nc2ncc(Br)cn2)c1 | 19.6%

Row | SMILES | hERG current change (%, negative = inhibition) at 10uM
22 | O=C(NC1CONC1=O)OCC(Cl)(Cl)Cl (centres unmarked) | 8.91%
23 | Cc1ccc(-c2nn(-c3ccc(F)cc3)cc2C(=O)NC2CCC(O)CC2)cc1 (centres unmarked) | 14.4%
24 | O=C(Oc1ccccc1)n1c(=S)oc2ccccc21 | 12.2%
25 | O=C(CCN1CCN(c2ccc(F)cc2)CC1)Nc1ccc(F)cc1 | -56.8%
26 | CN(CCC#N)C(=O)c1cc2c(s1)-c1ccccc1SC2 | -8.88%
27 | Cc1ccc(C)c(N(C(=O)CNC(=O)c2ccco2)C(C(=O)NC2CCCCC2)c2cccnc2)c1 (centres unmarked) | 15.3%
28 | CCC(C)NC(=O)CSc1c2c(nc3ccccc13)CCCC2 (centres unmarked) | -7.98%
29 | O=C(CSc1nc2ccccc2c(=O)n1CC1CCCO1)NCCc1ccccc1 (centres unmarked) | 7.48%
30 | O=C1Nc2cc(C(=O)NCCCN3CCOCC3)ccc2S/C1=C/c1cccc(Cl)c1 | 9.36%
31 | O=C(Oc1ccc(Cl)cc1)c1ccc(COC(=O)c2cnccn2)cc1 | 14.9%
32 | Cc1ccc(NC(=O)c2ccco2)c(NC(=O)c2ccccc2C)c1 | 17.9%
33 | CN(C)S(=O)(=O)c1cccc(NC(=O)COC(=O)c2cn(-c3ccccc3)nc2-c2ccccc2)c1 | 12.3%
34 | CCC(=O)N1CCN(c2nc3ccc(Br)cc3s2)CC1 | -44.2%
35 | CCOC(=O)C1(C(F)(F)F)N=C(N(C)C)OC(N(C)C)=N1 | 5.29%
36 | Cc1ccc2cc(CN(CCCN(C)C)C(=O)NCc3ccccc3)c(=O)[nH]c2c1C | -34.1%
37 | COc1ccc(CCN2CCCC(CN(C)Cc3cc(OC)c(OC)c(OC)c3)C2)cc1 (centres unmarked) | -51.6%
38 | Cl.O=C(CCN1C(=O)c2ccccc2S1(=O)=O)N1CCN(c2ccccc2)CC1 | 2.96%
39 | COc1ccccc1-c1coc2c(CN3CCOCC3)c(O)ccc2c1=O | 8.17%
40 | CCN(Cc1ccccc1)S(=O)(=O)c1ccc2c(c1)NC(=O)CS2 | -44.5%
41 | O=C(NCCC1=CCCCC1)c1ccc(Br)o1 | -4.78%
